About 1,000 (0.29%) of roughly 340,000 compounds were called active. No stated cut-off is given here; in the data, inconclusive means inhibition above about 29% without an active follow-up result; inactive means below that. These entries were drawn from the full list. Entries with a potency or affinity are not part of this list.

From PubChem BioAssay AID588689 (Southern Research Specialized Biocontainment Screening …, 2011) come the findings set out here.

This experiment addresses Genome polyprotein (Dengue virus type 2 (strain 16681-PDK53)) (UniProt P29991). The experiment can be described thus: Dengue-2 NS5 methyltransferase inhibitors, primary screen, biochemical, confirmation dose response (AID 588689). Particulars: Dengue-2 NS5 methyltransferase capping enzyme assay, at 25 µM, stronger effect = higher value.

Chain of Genome polyprotein (Dengue virus type 2 (strain 16681-PDK53)) (P29991 whole entry, looked up): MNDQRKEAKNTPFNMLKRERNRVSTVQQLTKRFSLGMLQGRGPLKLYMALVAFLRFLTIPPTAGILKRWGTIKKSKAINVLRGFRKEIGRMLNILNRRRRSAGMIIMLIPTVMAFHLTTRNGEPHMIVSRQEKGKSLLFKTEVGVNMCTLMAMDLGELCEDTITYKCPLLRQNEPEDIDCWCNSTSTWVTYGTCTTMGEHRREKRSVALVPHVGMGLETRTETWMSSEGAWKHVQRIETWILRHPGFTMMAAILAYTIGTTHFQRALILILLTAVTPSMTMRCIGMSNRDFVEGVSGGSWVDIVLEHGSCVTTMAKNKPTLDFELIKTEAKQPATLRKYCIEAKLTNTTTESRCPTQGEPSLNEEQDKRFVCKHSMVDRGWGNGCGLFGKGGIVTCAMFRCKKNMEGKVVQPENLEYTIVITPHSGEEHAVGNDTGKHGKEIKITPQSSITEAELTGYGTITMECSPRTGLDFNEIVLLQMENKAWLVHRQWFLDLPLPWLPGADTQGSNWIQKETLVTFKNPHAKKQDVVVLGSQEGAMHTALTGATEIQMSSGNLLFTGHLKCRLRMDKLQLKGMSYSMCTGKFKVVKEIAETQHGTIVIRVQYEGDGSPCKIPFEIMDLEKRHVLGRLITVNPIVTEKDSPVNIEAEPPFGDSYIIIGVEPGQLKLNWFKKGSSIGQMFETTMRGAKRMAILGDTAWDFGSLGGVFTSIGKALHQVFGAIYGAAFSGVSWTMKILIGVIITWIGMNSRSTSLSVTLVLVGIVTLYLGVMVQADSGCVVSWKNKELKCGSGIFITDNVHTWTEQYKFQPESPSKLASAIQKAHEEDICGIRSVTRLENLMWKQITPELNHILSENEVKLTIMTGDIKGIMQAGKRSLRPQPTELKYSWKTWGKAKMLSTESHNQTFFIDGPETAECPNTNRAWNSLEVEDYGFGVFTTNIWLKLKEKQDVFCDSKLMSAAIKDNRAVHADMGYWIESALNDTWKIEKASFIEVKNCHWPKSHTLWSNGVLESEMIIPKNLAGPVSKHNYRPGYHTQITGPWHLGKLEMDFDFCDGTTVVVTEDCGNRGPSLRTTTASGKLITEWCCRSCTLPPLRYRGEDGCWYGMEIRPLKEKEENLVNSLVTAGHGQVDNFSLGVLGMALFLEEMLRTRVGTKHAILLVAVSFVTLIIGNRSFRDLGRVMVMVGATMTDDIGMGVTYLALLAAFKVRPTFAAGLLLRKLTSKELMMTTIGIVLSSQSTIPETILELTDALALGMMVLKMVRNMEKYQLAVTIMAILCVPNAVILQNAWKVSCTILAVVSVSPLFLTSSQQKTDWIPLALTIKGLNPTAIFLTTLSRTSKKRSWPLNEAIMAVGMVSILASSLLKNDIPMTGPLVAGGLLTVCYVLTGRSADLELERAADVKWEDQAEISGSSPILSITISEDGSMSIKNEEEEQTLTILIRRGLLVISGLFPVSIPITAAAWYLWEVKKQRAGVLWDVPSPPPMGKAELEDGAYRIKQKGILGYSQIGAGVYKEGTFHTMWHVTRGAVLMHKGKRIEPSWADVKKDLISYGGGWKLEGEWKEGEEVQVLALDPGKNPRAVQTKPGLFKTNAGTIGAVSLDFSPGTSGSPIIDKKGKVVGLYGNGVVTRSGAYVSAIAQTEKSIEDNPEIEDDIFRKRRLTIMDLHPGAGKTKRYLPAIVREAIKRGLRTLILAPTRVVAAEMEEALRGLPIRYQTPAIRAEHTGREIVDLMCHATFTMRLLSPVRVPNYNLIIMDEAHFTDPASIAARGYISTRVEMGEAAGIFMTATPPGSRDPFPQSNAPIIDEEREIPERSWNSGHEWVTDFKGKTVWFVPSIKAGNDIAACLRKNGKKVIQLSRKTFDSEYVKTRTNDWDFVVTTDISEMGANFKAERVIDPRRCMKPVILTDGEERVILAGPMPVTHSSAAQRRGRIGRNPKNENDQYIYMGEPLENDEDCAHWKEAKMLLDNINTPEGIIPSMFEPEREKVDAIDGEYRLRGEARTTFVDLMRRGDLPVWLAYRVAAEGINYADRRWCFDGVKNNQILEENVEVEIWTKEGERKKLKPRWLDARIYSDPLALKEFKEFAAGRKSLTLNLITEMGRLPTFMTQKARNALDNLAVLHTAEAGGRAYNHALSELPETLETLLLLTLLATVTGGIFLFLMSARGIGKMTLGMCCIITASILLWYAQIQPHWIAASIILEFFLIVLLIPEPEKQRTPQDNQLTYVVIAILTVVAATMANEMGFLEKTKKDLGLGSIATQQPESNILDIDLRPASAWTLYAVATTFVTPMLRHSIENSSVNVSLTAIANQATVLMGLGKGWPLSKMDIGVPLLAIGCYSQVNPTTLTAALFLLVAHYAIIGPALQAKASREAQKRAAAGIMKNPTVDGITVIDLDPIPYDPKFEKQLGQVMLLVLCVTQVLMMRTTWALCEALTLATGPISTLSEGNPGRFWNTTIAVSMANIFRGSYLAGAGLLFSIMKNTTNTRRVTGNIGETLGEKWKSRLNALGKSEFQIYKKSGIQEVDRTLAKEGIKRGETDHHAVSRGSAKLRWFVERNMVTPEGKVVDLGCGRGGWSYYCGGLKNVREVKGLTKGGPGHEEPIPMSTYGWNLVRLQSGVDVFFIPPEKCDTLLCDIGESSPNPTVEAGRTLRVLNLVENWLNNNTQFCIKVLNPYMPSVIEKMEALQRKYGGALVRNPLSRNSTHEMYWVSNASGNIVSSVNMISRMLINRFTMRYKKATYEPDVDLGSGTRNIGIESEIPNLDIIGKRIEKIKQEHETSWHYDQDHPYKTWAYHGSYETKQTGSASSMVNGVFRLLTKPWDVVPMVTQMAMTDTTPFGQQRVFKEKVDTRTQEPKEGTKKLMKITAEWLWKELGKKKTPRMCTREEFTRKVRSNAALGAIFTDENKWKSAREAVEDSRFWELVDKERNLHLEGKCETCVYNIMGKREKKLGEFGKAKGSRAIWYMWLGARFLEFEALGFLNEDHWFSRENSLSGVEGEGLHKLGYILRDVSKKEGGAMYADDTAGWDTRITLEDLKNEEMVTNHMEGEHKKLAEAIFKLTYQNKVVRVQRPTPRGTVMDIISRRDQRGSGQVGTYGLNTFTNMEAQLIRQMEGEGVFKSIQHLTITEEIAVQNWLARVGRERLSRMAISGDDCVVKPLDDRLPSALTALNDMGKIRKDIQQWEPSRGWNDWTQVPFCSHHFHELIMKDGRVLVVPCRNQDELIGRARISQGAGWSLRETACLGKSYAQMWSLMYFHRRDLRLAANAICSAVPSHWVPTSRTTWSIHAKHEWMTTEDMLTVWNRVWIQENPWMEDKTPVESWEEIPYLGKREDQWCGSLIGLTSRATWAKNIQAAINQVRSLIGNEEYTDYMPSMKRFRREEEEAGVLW

`O=C(CCN1C(=O)C2CC=CCC2C1=O)Nc1cccc(S(=O)(=O)N2CCCCC2)c1` (centres undefined): the inhibition was 0% (inactive).
For the compound `NC(=O)CSc1nnc(-c2cccs2)n1-c1ccccc1`, the inhibition was -6.45% (inactive).
Same read-out and setting: then `COCCN(C(=O)COC(=O)CCSc1ccc(F)cc1)c1c(N)n(Cc2ccccc2)c(=O)[nH]c1=O`, with -5.13% (inactive).
Take `COC(=O)C1(C(=O)OC)C(C(=O)c2ccccc2)C1c1ccccc1` (centres undefined): the inhibition is 5.57% (inactive).
As for `COc1cc(SC)ccc1C(=O)Nc1cccc(S(=O)(=O)NC2=NCCCCC2)c1`, the inhibition was -1.45% (inactive).
Still for that read-out and setting: with `COc1ccc2nc3c(nc2c1)CCCC3` the figure was -8.49% (inactive); with `O=C(Nc1ccc(N2CCOCC2)cc1)Nc1ccc2nc(-c3ccco3)c(-c3ccco3)nc2c1`, 13.6% (inactive); with `COCCNC(=O)Nc1ccc2nc(-c3cccs3)c(-c3cccs3)nc2c1`, -17.7% (inactive).
In the case of `COc1ccc2nc3ccccc3nc2c1`, the inhibition was 18.8% (inactive).
For the compound `CCCNC(=O)c1ccc2nc(-c3ccccc3)c(-c3ccccc3)nc2c1`, the inhibition was -0.8% (inactive).
On the same count and under the same terms, then `CCc1nc2ccc(C(=O)NCCc3ccco3)cc2nc1CC`, with -11.5% (inactive); and `O=C(Nc1cccc(C(F)(F)F)c1)c1ccc2nc(-c3ccco3)c(-c3ccco3)nc2c1`, with 21.6% (inactive); and `O=C(Nc1ccc(N2CCOCC2)cc1)c1ccc2nc(-c3ccco3)c(-c3ccco3)nc2c1`, with 3.24% (inactive).
Take `Cc1ccccc1NC(=O)Cc1cccs1`: the inhibition was -7.91% (inactive). Moreover, the inhibition (measured here: pilot screen replicate inhibition) was -5.49%.
Turning to `COc1cc2c(cc1OC)CC(C(=O)NCc1ccccc1)NC2` (centres undefined), the inhibition is -4.57% (inactive).
Same read-out and setting: with `O=C(C1CCCN(S(=O)(=O)c2ccccc2)C1)N1CCN(c2ccccc2)CC1` (centres undefined) the figure was -6.74% (inactive); with `CCN(CC)C(=O)C1CCCN(C(=O)Nc2ccccc2)C1` (centres undefined), -0.8% (inactive).
Regarding `CN(/N=C/c1ccc2c(c1)OCO2)c1ccccc1`, the inhibition was -8.15% (inactive).
Still for that read-out and setting: then `COc1cccc(-c2ncc3ccccc3c2COC(=O)c2cccs2)c1`, with -7.94% (inactive); and `O=C(c1ccco1)N1CCN(S(=O)(=O)c2cccc(C(F)(F)F)c2)CC1`, with 0% (inactive).
Turning to `O=C(Nc1ccccc1)c1ccc2nc(-c3ccco3)c(-c3ccco3)nc2c1`, the inhibition was 44.6% (inactive).
For `CCc1nc2ccc(C(=O)NCc3ccco3)cc2nc1CC`, the inhibition was -6.11% (inactive).
As to `COc1ccc(-c2nc3ccc(C(=O)NCCCN4CCOCC4)cc3nc2-c2ccc(OC)cc2)cc1`, the inhibition is -9.54% (inactive).
For `O=C(c1ccccc1)c1ccc2nc(-c3ccco3)c(-c3ccco3)nc2c1`, the inhibition is 51.1% (inactive).
`O=C(O)c1ccc2nc(-c3ccccc3)c(-c3ccccc3)nc2c1`: the inhibition is -2.57% (inactive).
For the compound `O=C(c1ccc2nc(-c3ccco3)c(-c3ccco3)nc2c1)N1CCN(c2ccccc2)CC1`, the inhibition was 0% (inactive).
On to `O=C(NCCc1ccccc1)c1ccc2nccnc2c1`, for which the inhibition was 0% (inactive).
`Cc1nc2ccc(C(=O)O)cc2nc1C`: the inhibition is -2.96% (inactive).

The term inhibition denotes the relative decrease from the control value, in per cent.
